Screens (PubChem)
PvdQ acylase = P. aeruginosa PvdQ acylase inhibition; AID 488965; purified PvdQ acylase, fluorescence plate reader; 340,000 tested, 0.063% active; inhibition, % at 10 µM; in the data active means inhibition above about 30%, passing the limit was not always enough;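 further: 0% = vehicle neutral wells and 100% = reference inhibitor wells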
PglD inh = PglD (C. jejuni) enzyme inhibition; purified PglD enzyme, DTNB colorimetric CoA detection; inhibition, % at 12.5 µM; 360,000 tested, 0.098% active; AID 602405; in the data active means inhibition above about 16%, passing the limit was not always enough
CDK5 p35 inh = CDK5/p35 (human) kinase inhibition; Q00535+Q15078; 330,000 tested, 0.01% active; AID 488839; Recombinant CDK5/p35, ADP-Glo luminescence, 60 min; inhibition, % at 10 µM;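 active means highest replicate inhibition of at least 50% and at least 75% of replicates reaching 50%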;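 further: plate controls were DMSO neutral control for no effect and GW8510 at 10 µM for full effect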
FGF22 binding = shifts melting point of recombinant human FGF22; Q9HCT0; recombinant FGF22 thermal shift, SYPRO orange fluorescence; percent of sucrose octasulfate shift, DMSO zero; activity (Tm shift, normalised), % at 9.99 µM; 340,000 tested, 1.5% active; AID 651658;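 active means mean Tm shift, scaled 0 neutral to 100 positive control, at about 1.3% or above, every replicate too, limit read from the data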
Target sequence (Q9HCT0 whole entry, looked up): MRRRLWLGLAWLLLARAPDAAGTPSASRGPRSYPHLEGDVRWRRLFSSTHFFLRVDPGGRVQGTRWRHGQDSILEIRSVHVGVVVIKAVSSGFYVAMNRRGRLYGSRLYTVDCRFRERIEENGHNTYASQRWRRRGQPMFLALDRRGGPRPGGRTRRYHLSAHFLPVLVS
dFosB act = mouse delta FosB homodimer activation; AID 493131; activation, % at 25 µM; P13346; 340,000 tested, 0.99% active; purified delta FosB, TAMRA-CDK5 oligo fluorescence polarization; percent of positive-control signal above neutral wells;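 active means mean activation above about 17%, with every replicate also reaching it, limit read from the data, passing the limit was not always enough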
SIRT5 block = sirtuin-5 (human) deacylase inhibition. Q9NXA8. Purified SirT5, succinyl-peptide AMC, trypsin-coupled fluorescence. inhibition, % at 15 µM. 330,000 tested, 1.1% active. AID 652115; in the data active means inhibition above about 15%
Target sequence (Q9NXA8 whole entry, looked up): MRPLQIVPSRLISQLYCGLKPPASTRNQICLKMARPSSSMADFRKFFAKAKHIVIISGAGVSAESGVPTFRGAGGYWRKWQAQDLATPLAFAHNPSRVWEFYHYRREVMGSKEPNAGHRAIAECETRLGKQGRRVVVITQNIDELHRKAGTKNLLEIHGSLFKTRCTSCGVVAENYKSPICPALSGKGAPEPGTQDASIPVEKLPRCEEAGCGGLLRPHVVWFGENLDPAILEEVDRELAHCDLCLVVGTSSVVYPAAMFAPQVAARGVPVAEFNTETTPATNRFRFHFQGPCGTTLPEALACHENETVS
* = called active by the depositor; . = no result given; ! = repeats disagree. Only some compounds are listed: those with a hit (about 2.8% of all), similar ones and a draw of the others.

SMILES | PvdQ acylase | PglD inh | CDK5 p35 inh | FGF22 binding | dFosB act | SIRT5 block
CC1=Nc2cccc3cccc(c23)N1 | -21.2 | -1.7 | -2.9 | . | 7.8 | .
CC1=C(C(=O)N(C(C)C)C(C)C)CC(CC(=O)NC2CCCCC2)C(=O)N1CCCN1CCCC1=O (stereo not drawn) | . | 0.7 | . | -0.5 | . | 32.9*
O=C(CSc1nc2ccccc2n1Cc1ccc(Cl)cc1)N/N=C/c1ccccc1C(=O)O | -24.5 | . | -1.5 | 0.3 | -20.0 | -2.8
Cc1ccc2cccc(Oc3ncnc4sc(C)c(C)c34)c2n1 | 9.2 | . | 1.8 | 43.1* | -5.9 | 2.9
CN(C)CCCNC(=O)c1cc2sc3ccccc3c2s1 | -3.6 | . | 0.2 | 43.8* | -19.9 | 0.2
COc1ccccc1-c1ccc([C@@H]2[C@@H](CO)N3CCCCN(C(=O)CN4CCOCC4)C[C@@H]23)cc1 | . | -3.7 | . | -0.4 | . | -0.5
COc1cccc(CNC(=O)[C@H]2[C@H](CO)[C@H]3Cn4c(ccc(-c5ccncc5)c4=O)[C@H]3N2C)c1 | . | 4.6 | . | 0.6 | . | -0.8
O=C(N/N=C/c1ccccc1F)c1ccccc1OCc1ccccc1 | -6.8 | -2.3 | 0.1 | -0.7 | -24.4 | 0.1
CCCC(=O)Nc1ccc2c(c1)C(=O)N(C)C[C@@H](OC)[C@H](C)CN(CCc1ccccc1)[C@H](C)CO2 | . | 3.6 | . | 0.1 | . | 1.7
C/C(=N\OCc1ccc(C#N)cc1)c1ccccc1 | -19.2 | . | 0.4 | 44.1* | -7.3 | -17.1
CCOC1=CC(=O)OC(c2ccccc2)C1 (stereo not drawn) | 80.8* | -2.7 | -1.0 | 0.0 | -5.1 | -0.2
COc1ccc(CN(C)C[C@H]2OCCCC[C@@H](C)Oc3ccc(NC(=O)C4CCCCC4)cc3C(=O)N([C@@H](C)CO)C[C@@H]2C)cc1 | . | 0.6 | . | 0.0 | . | 11.5
O=c1nc(Oc2ccccc2)nc2ncccn12 | . | . | . | 43.4* | . | .
CCCNC(=O)C[C@H]1CC[C@H]2[C@@H](COc3ccc(NC(=O)c4cccc(OC)c4)cc3C(=O)N2C)O1 | . | 3.1 | . | -0.2 | . | 4.6
O=C(NCc1ccncc1)[C@H]1N[C@H]2c3ccc(/C=C/c4ccccc4)c(=O)n3C[C@H]2[C@@H]1CO | . | -0.1 | . | -0.1 | . | -110.9
CC1CCN(Cc2c(C(=O)N/N=C/c3cc(Br)ccc3O)nnn2-c2nonc2N)CC1 | -10.2 | 4.2 | 0.2 | -0.1 | 133.8* | 2.8
C[C@@H]1CCCCO[C@H](CN(C)Cc2ccccc2)[C@H](C)CN([C@H](C)CO)C(=O)c2cc(NC(=O)Cc3ccccc3)ccc2O1 | . | 2.1 | . | -0.5 | . | 16.1*
O=C(Nc1cccc(C(F)(F)F)c1)c1cc2ncc(Br)cn2n1 | -9.5 | -3.3 | 1.7 | 0.0 | 7.9 | 6.2
COc1ccc(NC(=O)N(C)C[C@@H]2Oc3cc(C#CCN(C)C)ccc3S(=O)(=O)N([C@H](C)CO)C[C@@H]2C)cc1 | . | -1.3 | . | 0.0 | . | 0.4
CO[C@@H](CN(C)Cc1cc(F)ccc1F)[C@@H](C)CN([C@H](C)CO)S(=O)(=O)c1ccc(F)cc1 | . | -3.0 | . | 0.0 | . | -0.6
CC(=O)Nc1ccc(NC(=O)CSc2nnc(-c3ccco3)o2)cc1 | -7.6 | -1.4 | -0.8 | 43.6* | -1.1 | -0.9
CC(=O)c1ccc(N2CCN(C(=O)Cc3n[nH]c(=O)c4ccccc34)CC2)cc1 | -4.0 | 3.2 | -1.5 | 42.7 | -6.4 | 16.3*
O=c1oc2ccc(Cl)cc2cc1-c1ccccc1 | -13.1 | . | 0.3 | . | -1.8 | .
COc1ccc(S(=O)(=O)Nc2ccc3c(c2)C(=O)N([C@H](C)CO)C[C@@H](C)[C@H](CN(C)C(=O)Nc2c(C)noc2C)O3)cc1 | . | -2.0 | . | -0.2 | . | -0.3
CCN(CC)C(=O)C(=O)c1cn(CC(=O)NCC2CCCO2)c2ccccc12 (stereo not drawn) | 10.0 | . | 0.6 | 43.9* | -3.3 | 0.8
SMILES | PvdQ acylase | PglD inh | CDK5 p35 inh | FGF22 binding | dFosB act | SIRT5 block
COc1ccc(S(=O)(=O)Nc2ccc3c(c2)C(=O)N([C@@H](C)CO)C[C@@H](C)[C@@H](CN(C)S(=O)(=O)c2ccc(Cl)cc2)OCCCC[C@H](C)O3)cc1 | . | -1.5 | . | . | . | 20.7*
COc1ccc(Cl)cc1Nc1nnc(-c2ccncc2)s1 | 15.8 | 7.4 | 1.3 | 0.1 | -3.3 | -2.8
Fc1ccccc1-c1cc2ccccc2cn1 | -17.4 | -1.7 | -0.8 | 44.1* | 2.5 | -4.7
Cc1ccc(S(=O)(=O)Nc2ccc3c(c2)C(=O)N([C@H](C)CO)C[C@@H](C)[C@H](CN(C)C(=O)Nc2ccc4c(c2)OCO4)OCCCC[C@H](C)O3)cc1 | . | . | . | 0.0 | . | 1.3
C[C@@H]1CN([C@@H](C)CO)C(=O)c2cccc(NC(=O)CCCCCC(=O)Nc3ccccc3N)c2O[C@@H]1CN(C)C(=O)Nc1cccc2ccccc12 | . | . | . | -0.4 | . | 1.3
C[C@H](CO)N1C[C@H](C)[C@@H](CN(C)C(=O)Nc2ccc(F)cc2)Oc2ccc(NS(=O)(=O)c3ccc(F)cc3)cc2C1=O | . | -0.1 | . | -0.4 | . | 0.4
COc1cccc(/C=C2/SC(=S)N(CCCC(=O)Nc3ccc(O)cc3)C2=O)c1 | -8.6 | -3.6 | 0.1 | -0.1 | 5.0 | -3.0
O=C(CNc1ccc(Br)cc1)c1ccc(O)cc1 | -7.4 | . | -1.0 | 0.5 | -3.2 | 17.4*
C[C@H]1CN([C@@H](C)CO)S(=O)(=O)c2ccc(C3=CCCCC3)cc2O[C@@H]1CN(C)C(=O)Cc1ccccc1 | . | -4.1 | . | -0.5 | . | 15.4*
Cc1noc(C)c1S(=O)(=O)Nc1ccc2c(c1)CC(=O)N([C@@H](C)CO)C[C@H](C)[C@@H](CN(C)Cc1ccc(-c3ccccc3)cc1)O2 | . | . | . | -0.3 | . | 9.5
Cc1occc1C(=O)Nc1sc2c(c1C(N)=O)CCC(C(C)(C)C)C2 (stereo not drawn) | 6.1 | 3.6 | -2.0 | . | 0.8 | .
CC(=O)NN1C(=O)c2ccccc2NC1c1ccc(N(C)C)cc1 (stereo not drawn) | 2.1 | 1.4 | -0.6 | -0.2 | 3.0 | -9.5
COc1cc(NC(=O)COc2ccccc2)c(OC)cc1NC(C)=O | 4.4 | 1.3 | -2.8 | 43.1* | -6.7 | 2.5
CC(C)C(NC(=O)c1ccccc1Br)c1ccccc1 (stereo not drawn) | 6.1 | . | 1.4 | 42.9* | -1.5 | -0.1
C[C@@H]1CN([C@H](C)CO)C(=O)c2cccc(NC(=O)Nc3ccccc3)c2O[C@H]1CN(C)C(=O)NC1CCCCC1 | . | -0.4 | . | 0.1 | . | 0.3
C[C@H](CO)N1C[C@H](C)[C@@H](CN(C)C(=O)Nc2ccc3c(c2)OCO3)Oc2ccc(NC(=O)C3CC3)cc2C1=O | . | 1.2 | . | 0.7 | . | -0.1
O=C(C[C@H]1CC[C@H]2[C@@H](COC[C@H](O)CN2Cc2cccc(C(F)(F)F)c2)O1)NCc1ccncc1 | . | 0.0 | . | -0.1 | . | 16.6*
Oc1nc(-c2ccc(Br)cc2)n2ccncc12 | -5.8 | 5.1 | -1.0 | 43.3* | 1.3 | 3.9
CCOc1cccc2sc(=NC(=O)c3ccco3)n(CC(=O)OC)c12 | -0.1 | . | -1.5 | 0.2 | -13.0 | -5.1
O=S(=O)(c1cccc2cccnc12)N1CCCc2ccccc21 | 1.5 | -1.2 | 1.6 | 43.2* | -6.8 | -5.0
O=C(Nc1ccc2c(c1)C(=O)NC2=O)c1cc(Cl)ccc1Cl | -12.2 | . | -0.9 | 0.1 | -0.9 | 0.8
Cc1ccc(NS(=O)(=O)c2ccc(C(=O)NNC(=O)c3ccccc3O)cc2)cc1 | -4.1 | . | -1.2 | -0.5 | -7.9 | 2.4
